The results in this text go back to PubChem BioAssay (NCATS).

Unmarked numbers belong to inactive results. Records with an inconclusive call do not appear. The source made the active and inactive calls. Unless noted, calls come from the whole dose curve; as a rule, active = well fitted curve in either direction with a large enough effect (not every such curve was filed as active); inconclusive = small, poorly fitted or top-dose-only effect, or another doubt; inactive = flat fitted curve, though single readings scatter.

In assay [1] the target is Lysosomal acid glucosylceramidase (Homo sapiens) (UniProt P04062). As to the kind of experiment: Glucocerebrosidase-p2 (AID 348; in the data active = potency below about 10 µM; note: potency is the fitted concentration of half-maximal effect). To be noted: purified GBA, blue fluorogenic substrate, 40 min. Summed up:
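Normal human glucocerebrosidase (0.2 nM) with blue fluorogenic substrate (80 uM final) in citrate/phosphate pH 5.9 with 10mM sodium taurocholate, 0.01% tween-20; 40 min RT, NaOH/glycine stop; fluorescence Ex 365/Em 440; AC50 from a titration from 0.6 nM upwards.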

A short description of assay [2]: AP1 Signaling Pathway (AID 357). Note: % is set by controls: 0 for no effect and ±100 for the full control effect. The following applies: ME-180 AP-1-bla reporter, EGF-induced, beta-lactamase ratio, 5 h; at 7.69 µM (top of the series) unless noted. Summed up:
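ME-180 cells with beta-lactamase reporter under AP-1 response element, stimulated with EC50 EGF; compounds tested in titration series, 5 h at 37 °C. CCF4 substrate added 2.5 h at room temperature; 460/530 nm emission ratio gave %activity and AC50.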

The target of assay [3] is Cytochrome P450 1A2 (Homo sapiens) (UniProt P05177). Description: p450-cyp1a2 (AID 410; calls by dose curve; note: potency is the fitted concentration of half-maximal effect). The following applies: recombinant CYP1A2, luciferin-ME demethylation, luminescence; series mostly up to 57 µM. Summed up: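 O-Demethylation of luciferin 6' methyl ether by human CYP1A2 is monitored as luciferase luminescence. Substrate sits at Km (100uM); enzyme is 20nM. Values are scaled to 57 uM furafylline as maximal inhibition.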
Cytochrome P450 1A2 (Homo sapiens), sequence (P05177 whole entry, looked up): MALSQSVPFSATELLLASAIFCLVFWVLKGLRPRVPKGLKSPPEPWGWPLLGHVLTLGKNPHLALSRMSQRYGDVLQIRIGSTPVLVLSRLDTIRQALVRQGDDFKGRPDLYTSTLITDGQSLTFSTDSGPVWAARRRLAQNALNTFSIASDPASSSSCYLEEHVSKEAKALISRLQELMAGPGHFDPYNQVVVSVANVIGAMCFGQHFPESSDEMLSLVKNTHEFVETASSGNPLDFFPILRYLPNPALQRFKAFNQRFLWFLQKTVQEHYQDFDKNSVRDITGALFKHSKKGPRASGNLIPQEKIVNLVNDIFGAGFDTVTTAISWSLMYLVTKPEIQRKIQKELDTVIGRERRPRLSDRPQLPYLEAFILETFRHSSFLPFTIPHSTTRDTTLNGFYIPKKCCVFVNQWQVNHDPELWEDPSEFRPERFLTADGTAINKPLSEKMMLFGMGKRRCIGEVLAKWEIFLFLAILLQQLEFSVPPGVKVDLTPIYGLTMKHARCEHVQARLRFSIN

Assay [4] is described as follows: NFAT Signaling Pathway (AID 444).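 Note: carbachol stimulus at about its EC50 of 1 µM final; % is set by controls: 0 for no effect and ±100 for the full control effect.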 To be noted: Jurkat NFAT-bla M1, carbachol, beta-lactamase ratio, 5 h; at 7.69 µM (top of the series) unless noted. The gist of the method:
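Jurkat cells carrying an NFAT-driven β-lactamase reporter and co-transfected muscarinic M1 receptor were treated with compound plus carbachol (1 uM final, an EC50 level) for 5 h at 37 °C. CCF4 loading followed for 1 h at RT; 460/530 nm ratio gave %activity.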

Assay [5] can be described thus: Stat Signaling Pathway (AID 446).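 Note: ME-180 cervical cancer cells given 40 pM IL-6 alongside compound; SIE-controlled beta-lactamase reporter measured as 460/530 nm FRET emission ratio; % is set by controls: 0 for no effect and ±100 for the full control effect.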 The following applies: ME-180 (cervical carcinoma) SIE beta-lactamase reporter, IL-6 stimulated, 5 h; at 7.69 µM (top of the series) unless noted. Summed up: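 Normalization used AC90 stimulation (300 pM IL-6) and AC90 inhibition (125 nM pan-JAK inhibitor at 40 pM IL-6). The underlying signal is SIE-driven beta-lactamase in ME-180 cells after 5 h IL-6 exposure with compound.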

In assay [6] the target is Glucocorticoid receptor (Homo sapiens) (UniProt P04150). Description: GR-EFC Redistribution (AID 451; calls by dose curve; note: potency is the fitted concentration of half-maximal effect). The following applies: CHO-K1 GR-EFC translocation, beta-gal luminescence, 2 h. Summed up: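 CHO-K1 cells stably expressing nuclear-localized β-gal enzyme acceptor and GR fused C-terminally to the enzyme donor fragment; ligand-driven nuclear translocation restores β-gal by complementation. Compounds titrated up to 46 uM final, 2 h at 37 °C; luminescence read.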
Glucocorticoid receptor (Homo sapiens), sequence (P04150 whole entry, looked up, the tested form may be a part): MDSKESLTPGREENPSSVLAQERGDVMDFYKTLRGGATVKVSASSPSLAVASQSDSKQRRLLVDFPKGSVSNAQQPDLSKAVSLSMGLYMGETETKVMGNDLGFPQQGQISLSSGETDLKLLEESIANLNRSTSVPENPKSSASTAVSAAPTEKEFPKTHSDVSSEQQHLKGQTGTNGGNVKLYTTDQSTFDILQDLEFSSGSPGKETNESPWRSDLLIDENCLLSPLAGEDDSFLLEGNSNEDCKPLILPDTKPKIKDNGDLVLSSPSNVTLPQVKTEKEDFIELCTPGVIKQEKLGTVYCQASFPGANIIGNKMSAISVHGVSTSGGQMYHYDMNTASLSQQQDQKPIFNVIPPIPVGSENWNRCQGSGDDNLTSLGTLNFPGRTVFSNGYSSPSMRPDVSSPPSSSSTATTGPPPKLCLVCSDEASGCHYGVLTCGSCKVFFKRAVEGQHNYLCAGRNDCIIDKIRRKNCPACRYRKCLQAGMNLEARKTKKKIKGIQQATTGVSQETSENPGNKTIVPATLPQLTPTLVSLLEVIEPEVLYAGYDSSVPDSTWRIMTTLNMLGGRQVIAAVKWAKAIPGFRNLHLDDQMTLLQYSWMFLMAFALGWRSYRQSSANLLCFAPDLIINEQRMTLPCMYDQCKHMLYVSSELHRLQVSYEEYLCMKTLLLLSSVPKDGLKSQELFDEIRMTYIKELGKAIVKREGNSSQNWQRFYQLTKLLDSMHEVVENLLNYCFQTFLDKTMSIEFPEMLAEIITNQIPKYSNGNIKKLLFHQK

Assay [7] addresses Mitogen-activated protein kinase 10 (Mus musculus) (UniProt Q61831). Description: JNK3 AlphaScreen Assay (AID 530).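 Note: kinase came from lysate of stimulated human HepG2 cells; % is set by controls: 0 for no effect and ±100 for the full control effect.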 The following applies: JNK3 lysate, c-Jun phosphorylation; series mostly up to 57.1 µM. The gist of the method: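 Phosphorylation of biotinylated GST-cJun(1-79) at Ser73 is measured by AlphaScreen proximity luminescence. Enzyme is JNK3 in HepG2 lysates activated with interleukin-1beta and tumor necrosis factor alpha; ATP is 10 uM final.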

The target of assay [8] is 3',5'-cyclic-AMP phosphodiesterase 4B (Homo sapiens) (UniProt Q07343). Description: qHTS Assay for Inhibitors of PDE-IV (AID 607; active = well fitted activation curve with a large enough effect in the main read-out, with a control signal flat, not every such curve was filed as active; note: % of control where 0% means no effect). The following applies: HEK293 ACTOne CNG channel cells, membrane potential fluorescence; series mostly up to 22.9 µM. Summed up: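 HEK293 ACTOne cells with CNG channel (1000/well), endogenous PDE4; membrane potential dye, compounds up to 22.9 uM final. Fluorescence Ex 535/Em 590; RO 20-1724 (100 uM final) as reference.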
3',5'-cyclic-AMP phosphodiesterase 4B (Homo sapiens), sequence (Q07343 whole entry, looked up): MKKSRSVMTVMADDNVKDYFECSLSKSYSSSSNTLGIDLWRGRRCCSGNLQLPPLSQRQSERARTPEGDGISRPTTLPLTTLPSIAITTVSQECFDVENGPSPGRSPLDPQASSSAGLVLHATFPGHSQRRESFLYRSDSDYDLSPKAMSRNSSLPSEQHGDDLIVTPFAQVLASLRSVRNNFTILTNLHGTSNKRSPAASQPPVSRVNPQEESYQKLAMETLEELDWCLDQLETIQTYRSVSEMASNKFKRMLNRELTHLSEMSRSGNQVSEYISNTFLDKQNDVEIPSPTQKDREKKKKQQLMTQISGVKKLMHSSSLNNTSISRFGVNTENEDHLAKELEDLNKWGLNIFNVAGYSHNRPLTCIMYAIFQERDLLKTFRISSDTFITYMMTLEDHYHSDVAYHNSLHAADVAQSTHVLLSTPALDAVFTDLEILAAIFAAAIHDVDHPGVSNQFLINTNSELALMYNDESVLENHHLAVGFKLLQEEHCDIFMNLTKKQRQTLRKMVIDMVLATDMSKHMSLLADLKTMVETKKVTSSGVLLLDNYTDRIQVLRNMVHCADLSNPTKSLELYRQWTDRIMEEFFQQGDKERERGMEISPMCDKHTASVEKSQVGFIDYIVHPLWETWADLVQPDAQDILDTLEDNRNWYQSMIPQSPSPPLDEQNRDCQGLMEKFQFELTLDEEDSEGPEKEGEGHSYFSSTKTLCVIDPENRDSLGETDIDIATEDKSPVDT
(In qHTS, concentration-response curves come from the screen itself.)

The target of assay [9] is Cytochrome P450 3A4 (Homo sapiens) (UniProt P08684). As to the kind of experiment: qHTS Assay for Activators of Cytochrome P450 3A4 (AID 885; active = well fitted curve in the direction sought with a large enough effect; an effect the other way counts as inactive or inconclusive; note: nearly all actives have a fitted effect of over 65% in size). To be noted: recombinant CYP3A4, Luciferin-PPXE luminescence, 60 min; series mostly up to 57.1 µM. Summed up: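 Human CYP3A4 dealkylates Luciferin-PPXE to luciferin, which luciferase detection converts to light. Substrate was at its KM (25uM), buffer 200mM KPO4, reaction 60 min at RT.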
Cytochrome P450 3A4 (Homo sapiens), sequence (P08684 whole entry, looked up): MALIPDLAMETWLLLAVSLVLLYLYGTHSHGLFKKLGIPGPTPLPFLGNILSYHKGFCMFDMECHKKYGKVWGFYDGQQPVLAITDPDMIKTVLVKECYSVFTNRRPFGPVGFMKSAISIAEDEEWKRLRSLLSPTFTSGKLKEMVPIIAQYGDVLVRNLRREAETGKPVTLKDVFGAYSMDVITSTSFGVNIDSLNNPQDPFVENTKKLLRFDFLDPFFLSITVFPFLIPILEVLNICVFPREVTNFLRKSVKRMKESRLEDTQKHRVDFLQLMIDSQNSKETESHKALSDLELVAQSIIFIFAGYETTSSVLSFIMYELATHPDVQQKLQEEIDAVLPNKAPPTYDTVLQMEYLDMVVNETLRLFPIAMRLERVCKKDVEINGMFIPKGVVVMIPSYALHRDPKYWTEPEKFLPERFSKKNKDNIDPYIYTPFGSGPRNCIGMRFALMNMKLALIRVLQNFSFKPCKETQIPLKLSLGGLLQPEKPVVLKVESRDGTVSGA

Assay [10] is described as follows: Primary qHTS for small molecule stabilizers of the endoplasmic reticulum resident proteome: Secreted ER Calcium Modulated Protein (SERCaMP) assay (AID 1508630; active = well fitted curve in the direction sought with a large enough effect; an effect the other way counts as inactive or inconclusive; note: % is set by controls: 0 for no effect and ±100 for the full control effect). The following applies: SH-SY5Y GLuc-SERCaMP (Gaussia luciferase released on ER calcium loss) secretion, thapsigargin, luminescence; series mostly up to 38.4 µM. Summed up: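 The SH-SY5Y reporter protocol was run at 3 concentrations up to 38.3 uM (primary) or 11 concentrations (follow-up): 16 h compound, 100 nM thapsigargin for 4 h, then extracellular luciferase luminescence.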

Assay [11] addresses Cytochrome P450 2C19 (Homo sapiens) (UniProt P33261). As to the kind of experiment: qHTS Assay for Inhibitors and Substrates of Cytochrome P450 2C19 (AID 899; active = well fitted curve in the direction sought with a large enough effect; an effect the other way counts as inactive or inconclusive; note: potency is the fitted concentration of half-maximal effect; nearly all actives have a fitted effect of over 60% in size). To be noted: recombinant CYP2C19, luciferin-H EGE luminescence; series mostly up to 57.1 µM. Summed up: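 Human CYP2C19 (5nM) with Luciferin-H EGE at 10uM (its KM) in 50mM KPO4 was preincubated with compound for 10 min at 37C. NADPH regeneration started a 60 min 37C reaction. Luciferin was read by luminescence, normalized to 57uM ketoconazole.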

Lysosomal acid glucosylceramidase (Homo sapiens), sequence (P04062 whole entry, looked up): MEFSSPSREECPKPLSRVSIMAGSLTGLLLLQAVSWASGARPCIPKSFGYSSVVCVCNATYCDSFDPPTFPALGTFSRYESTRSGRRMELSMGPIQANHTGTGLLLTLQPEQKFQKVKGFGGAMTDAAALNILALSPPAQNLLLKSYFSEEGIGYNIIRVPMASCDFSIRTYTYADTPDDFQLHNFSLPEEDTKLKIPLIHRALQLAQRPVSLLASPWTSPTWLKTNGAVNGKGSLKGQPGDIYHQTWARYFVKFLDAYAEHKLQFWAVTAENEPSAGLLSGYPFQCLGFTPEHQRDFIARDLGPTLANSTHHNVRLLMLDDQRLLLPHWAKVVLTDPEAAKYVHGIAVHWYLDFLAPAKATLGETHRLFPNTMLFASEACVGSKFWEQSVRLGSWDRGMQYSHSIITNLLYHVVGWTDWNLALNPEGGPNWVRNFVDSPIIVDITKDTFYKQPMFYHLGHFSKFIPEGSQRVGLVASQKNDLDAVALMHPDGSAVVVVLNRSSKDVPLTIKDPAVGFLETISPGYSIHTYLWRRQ
Cytochrome P450 2C19 (Homo sapiens), sequence (P33261 whole entry, looked up): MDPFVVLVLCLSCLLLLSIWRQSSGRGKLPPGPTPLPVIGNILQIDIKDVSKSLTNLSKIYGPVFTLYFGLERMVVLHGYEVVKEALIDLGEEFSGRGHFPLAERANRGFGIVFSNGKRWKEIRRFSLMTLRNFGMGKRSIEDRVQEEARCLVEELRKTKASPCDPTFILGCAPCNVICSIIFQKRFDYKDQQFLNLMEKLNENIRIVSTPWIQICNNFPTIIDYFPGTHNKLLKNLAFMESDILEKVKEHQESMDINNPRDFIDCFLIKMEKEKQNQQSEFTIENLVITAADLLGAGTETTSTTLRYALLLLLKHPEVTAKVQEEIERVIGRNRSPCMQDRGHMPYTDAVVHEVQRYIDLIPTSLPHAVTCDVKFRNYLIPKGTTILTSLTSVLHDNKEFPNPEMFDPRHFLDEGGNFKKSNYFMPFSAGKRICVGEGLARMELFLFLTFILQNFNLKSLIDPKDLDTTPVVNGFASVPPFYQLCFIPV

Take `O=C(c1cccc(F)c1)N1CCC2(CCCN(c3ccc(-c4ccccc4)cc3)C2)CC1`: the Potency was greater than 11.4 µM in assay [1], 15.8 µM (active) in assay [3] and greater than 46 µM in [6]. Also, the activity change, negative = inhibition in [2] is 6.64%; in assay [4], -3.55%. Further, the activity, negative = inhibition in assay [5] is 1.09%. In addition, the Potency entry in [7], in [8] and in assay [9] was “inactive” in each case. In [10], the outcome was inactive.
As for `COC(=O)N1CCC[C@@]2(CCN(C(=O)Nc3ccc(OC)cc3)C2)C1`, the Potency was greater than 11.4 µM in assay [1] and greater than 46 µM in [6]. Also, the figures for the activity change, negative = inhibition in [2] and in assay [4] were -11% and -1.85%, respectively. Further, the Potency entry in assay [3], in assay [7], in [8] and in assay [9] was “inactive” each time. Moreover, the activity, negative = inhibition in assay [5] was 3.7%. Moreover, the outcome in assay [10] was inactive.
Take `Cc1noc(C)c1C(=O)N1CCC[C@@]2(CCN(Cc3nccs3)C2)C1`: the Potency in assay [1] is greater than 11.4 µM; in [6], greater than 46 µM. Moreover, the values for the activity change, negative = inhibition in assay [2] and in assay [4] were -0.7% and 9.88%, respectively. Further, the Potency result in assay [3], in [7], in assay [8] and in [9] was “inactive” in each case. Besides, the activity, negative = inhibition in assay [5] was -7.79%. Moreover, the result in assay [10] was inactive.
On to `COc1ccc(C(=O)N2CCC3(CCCN(c4ncccn4)C3)CC2)cc1`, for which the Potency in assay [1] is greater than 11.4 µM; in assay [3], 20 µM (active); in [6], greater than 46 µM. The activity change, negative = inhibition is 0.224% in [2] and 13.8% in [4]. The activity, negative = inhibition in [5] is -4.23%. The Potency entry in assay [7], in assay [8] and in assay [9] was “inactive” in each case. For the same compound, the outcome in assay [10] was inactive.
Consider `O=C(c1cc(C(F)(F)F)cc(C(F)(F)F)c1)N1CCC2(CC1)CN(Cc1ccncc1)C2`, for which the Potency was greater than 11.4 µM in assay [1], 20 µM (active) in assay [3] and greater than 46 µM in assay [6]. Also, the activity change, negative = inhibition in assay [2] was -12.2%; in assay [4] it was -6.5%. For the same compound, the activity, negative = inhibition in [5] was 5.6%. For the same compound, the Potency result in assay [7], in assay [8] and in assay [9] was “inactive” each time. Moreover, the outcome in [10] was inactive.
`O=C(Nc1cccc(F)c1)N1CC[C@@]2(CCCN(C(=O)c3cnccn3)C2)C1`: the Potency in [1] is greater than 11.4 µM; in assay [6] it was greater than 46 µM. Also, the activity change, negative = inhibition in [2] is 4.63%; in assay [4], 12.9%. Also, the Potency result in assay [3], in [7], in assay [8] and in assay [9] was “inactive” each time. For the same compound, the activity, negative = inhibition in [5] was 2.65%. Also, in [10], the result was inactive.
As for `CC(=O)N1CCC2(CCCN(Cc3nccs3)C2)CC1`, the Potency is greater than 11.4 µM in assay [1], greater than 46 µM in assay [6] and 5.01 µM (active) in [11]. Moreover, the activity change, negative = inhibition is 3.8% in assay [2] and -6.07% in assay [4]. The Potency result in assay [3], in assay [7], in assay [8] and in assay [9] was “inactive” in each case. For the same compound, in [5], the activity, negative = inhibition was 6.5%. For the same compound, the result in [10] was inactive.
On to `O=C(Nc1cccc(F)c1)N1CCCC2(CCN(C(=O)c3cnccn3)CC2)C1`, for which the Potency in assay [1] is greater than 11.4 µM; in assay [6], greater than 46 µM. Besides, the activity change, negative = inhibition in assay [2] is -5.64%; in assay [4], -3.4%. Further, the Potency result in assay [3], in assay [7] and in assay [9] was “inactive” in each case. Besides, the activity, negative = inhibition in assay [5] is -5.83%. For the same compound, in [10], the result was inactive.
